These results are taken from PubChem BioAssay (NCATS).

For assay [1], the target named is Glucocorticoid receptor (Homo sapiens) (UniProt P04150). Briefly: qHTS assay for small molecule agonists of glucocorticoid receptor signaling (AID 588532; active means well fitted curve in the direction sought with a large enough effect in the signal ratio, with a control signal flat; the % refers to the signal ratio;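 further: 100% = dexamethasone at 0.1 µM and 0% = DMSO only wells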). As to conditions: HeLa MMTV-bla, beta-lactamase ratio, agonist, 18 h; stronger effect = higher value; percent of dexamethasone control, DMSO zero. A digest of the protocol:
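Quantitative HTS using CellSensor MMTV-bla HeLa cells in charcoal/dextran-treated serum; compounds tested up to 92 uM. After 18 h at 37 C, CCF4 dye reported reporter induction.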

Assay [2] shares this target. In words: qHTS assay for small molecule antagonists of glucocorticoid receptor signaling (AID 588533; active means well fitted inhibition curve with a large enough effect in the signal ratio, with a control signal flat, not every such curve was filed as active; the % refers to the signal ratio;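 further: cells stimulated with 2 nM dexamethasone as agonist; on the % scale 0 is the no-effect control and ±100 the full control effect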). The settings on record: HeLa MMTV-bla, GRE beta-lactamase ratio, antagonist mode, 18 h; series mostly up to 76.8 µM. A digest of the protocol:
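Antagonist-mode qHTS: compound titrations added to GRE-bla HeLa cells, then dexamethasone 2 nM final; 18 h, 37 C. CCF4 FRET fluorescence normalized to dexamethasone and DMSO; IC50 from Hill fit.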

The target of assay [3] is Peroxisome proliferator-activated receptor delta (Homo sapiens) (UniProt Q03181). In words: qHTS assay for small molecule agonists of peroxisome proliferator-activated receptor delta signaling (AID 588534).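 Further: 0% = DMSO basal wells and 100% = positive control agonist at 10 µM.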 As to conditions: HEK293T PPARdelta-UAS-bla, beta-lactamase ratio, 18 h; series mostly up to 76.7 µM. In outline:
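EC50 and efficacy values derive from Hill fits of a concentration series in a beta-lactamase reporter cell assay. Exposure is 18 hrs at 37 C, with CCF4 fluorescence as the readout.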

Assay [4] can be described thus: qHTS assay for small molecule antagonists of peroxisome proliferator-activated receptor delta signaling (AID 588535; active means well fitted inhibition curve with a large enough effect in the signal ratio, with a control signal flat, not every such curve was filed as active; the % refers to the signal ratio;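 on max response: cells co-treated with a PPAR-delta agonist as stimulator during compound exposure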). The settings on record: HEK293T PPARd-UAS-bla, beta-lactamase FRET ratio, 18 h; 460 nm channel. In outline: (§1)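 Antagonist-mode qHTS using GeneBLAzer PPAR-delta-UAS-bla HEK293T cells; compound exposure 18 hrs at 37 C over a titration. Ratiometric CCF4 fluorescence at 460/530 nm; concentration-response points fitted to the Hill equation.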

Assay [5] has as its target Peroxisome proliferator-activated receptor delta (Homo sapiens) (UniProt Q03181). Described as above. The settings on record: HEK293T PPARd-UAS-bla, beta-lactamase FRET ratio, 18 h; series mostly up to 76.7 µM. A digest of the protocol:
as §1

Assay [6] concerns the target Peroxisome proliferator-activated receptor gamma (Homo sapiens) (UniProt P37231). Briefly: qHTS assay for small molecule agonists of peroxisome proliferator-activated receptor gamma signaling (AID 588536; active means well fitted curve in the direction sought with a large enough effect in the signal ratio, with a control signal flat, not every such curve was filed as active; the % refers to the signal ratio). As to conditions: HEK293 PPARg-UAS-bla, beta-lactamase ratio, 16 h, percent of rosiglitazone response, DMSO as zero; series mostly up to 76.7 µM. A digest of the protocol: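 Beta-lactamase reporter read-out: CCF4 fluorescence (ex 405, em 460/530 nm) after 2 h at RT. HEK293 GeneBLAzer cells were treated for 16 h at 37 C. Hill fits gave EC50 and efficacy versus 2 uM rosiglitazone (100%) and DMSO (0%).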

Assay [7] concerns the target Vitamin D3 receptor (Homo sapiens) (UniProt P11473). In words: qHTS assay for small molecule antagonists of vitamin D receptor signaling (AID 588541).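 Further: receptor activated by calcitriol during compound treatment; on the % scale 0 is the no-effect control and ±100 the full control effect.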 The settings on record: HEK293T VDR-UAS-bla, beta-lactamase ratio, antagonist mode; series mostly up to 76.7 µM. A digest of the protocol: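 Antagonist-mode beta-lactamase reporter assay: HEK293T VDR-UAS-bla cells were exposed to titrated compound alongside 1-alpha,25-dihydroxyvitamin D3 at 3 nM final for 16 h. Values were normalized to the 50 nM agonist control and DMSO basal, with IC50 and efficacy from Hill equation fits.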

For assay [8] the target is unchanged. In words: qHTS assay for small molecule agonists of vitamin D receptor signaling (AID 588543).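 Further: 0% = DMSO basal and 100% = reference agonist control.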 As to conditions: HEK293T VDR-UAS-bla, beta-lactamase ratio, 16 h; series mostly up to 76.8 µM. In outline:
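VDR-UAS-bla HEK293T cells, 2000/well, 2% charcoal-stripped FBS; compound titration 16 h at 37 C; CCF4 beta-lactamase ratio read. Normalized to 50 nM 1-alpha,25-dihydroxyvitamin D3 (100%) and DMSO; Hill fit gives EC50, efficacy.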

A short description of assay [9]: qHTS assay for small molecule agonists of retinoid X receptor alpha signaling (AID 588544).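 On activation: 0% = DMSO basal wells and 100% = reference agonist.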 As to conditions: HEK293T RXRa-UAS-bla, beta-lactamase reporter, 18 h; 530 nm emission.
The target in assay [10] is Retinoic acid receptor RXR-alpha (Homo sapiens) (UniProt P19793). The description is as above. The settings on record: HEK293T RXRa-UAS-bla, beta-lactamase reporter, 18 h; series mostly up to 76.7 µM.
Assay [11] concerns the target Thyroid hormone receptor beta (Homo sapiens) (UniProt P10828). Briefly: qHTS assay for small molecule agonists of thyroid hormone receptor beta signaling (AID 588545). As to conditions: TR-UAS-bla GripTite HEK 293, beta-lactamase ratio, agonist mode, 18 h, percent of T3 response, DMSO as zero; series mostly up to 76.7 µM. In outline:
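In this cell-based screen, titrated compounds act on HEK 293 cells held in medium with 2% charcoal/dextran FBS, NEAA and pyruvate for 18 hrs at 37 C. Responses are expressed relative to T3 (10 nM) as 100% and basal DMSO as 0%.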

Assay [12] in a line: qHTS assay for small molecule antagonists of retinoid X receptor alpha signaling (AID 588546; active means well fitted inhibition curve with a large enough effect in the signal ratio, with a control signal flat, not every such curve was filed as active; the % refers to the signal ratio;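 further: cells stimulated with 9-cis-retinoic acid as agonist; on the % scale 0 is the no-effect control and ±100 the full control effect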). The settings on record: HEK293T RXRa-UAS-bla, beta-lactamase ratio, antagonist mode; measured here: W530 green channel, cytotoxicity proxy. In outline:
(§2)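 Beta-lactamase reporter inhibition, read as CCF4 fluorescence ratio (ex 405, em 460/530 nm) after 2 h at RT. HEK293T UAS-bla cells, 2500/well, were stimulated with 9-cis-RA at 500 or 100 nM final alongside test compound for 18 h at 37 C.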

Assay [13] concerns the target Retinoic acid receptor RXR-alpha (Homo sapiens) (UniProt P19793). The assay is described as above. As to conditions: HEK293T RXRa-UAS-bla, beta-lactamase ratio, antagonist mode. In outline: as §2
The target in assay [14] is Thyroid hormone receptor beta (Homo sapiens) (UniProt P10828). In words: qHTS assay for small molecule antagonists of thyroid hormone receptor beta signaling (AID 588547; active means well fitted inhibition curve with a large enough effect in the signal ratio, with a control signal flat, not every such curve was filed as active; the % refers to the signal ratio;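 further: cells stimulated with 0.4 nM T3 agonist during compound exposure; on the % scale 0 is the no-effect control and ±100 the full control effect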). As to conditions: TR-UAS-bla HEK293, beta-lactamase ratio, antagonist mode, 18 h. In outline: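 Inhibition of T3-driven (0.4nM final) beta-lactamase reporter activity was measured over 0.59 nM to 92 uM compound after 18 h at 37 C. The cells were GripTite HEK293 TR-UAS-bla in charcoal/dextran-stripped serum, with CCF4 ratio read-out and IC50 from Hill fits.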

Assay [15] deals with Voltage-gated inwardly rectifying potassium channel KCNH2 (Homo sapiens) (UniProt Q12809). Briefly: qHTS Assay for Small Molecule Inhibitors of the Human hERG Channel Activity (AID 588834; active means well fitted curve in the direction sought with a large enough effect; an effect the other way counts as inactive or inconclusive;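 further: lower thallium flux fluorescence means stronger hERG block; nearly all actives have a fitted effect of over 50% in size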; further: potency means the concentration at half of the fitted maximal effect). As to conditions: U2OS BacMam hERG, FluxOR thallium flux fluorescence; series mostly up to 46.1 µM. In outline: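 Thallium serves as surrogate for K+ influx through BacMam-delivered hERG in U2OS cells. Compounds are added for about 10 minutes after dye loading; stimulation buffer then starts flux, monitored kinetically on FDSS.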

Assay [16] deals with Luciferin 4-monooxygenase (Photinus pyralis) (UniProt P08659). Briefly: Biochemical firefly luciferase enzyme assay for NPC (AID 624030; active means well fitted curve in the direction sought with a large enough effect; an effect the other way counts as inactive or inconclusive;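 further: purified P. pyralis luciferase at 10 nM with luciferin and ATP substrate; 0% = DMSO and -100% = full luciferase inhibition by PTC124 control; nearly all actives have a fitted effect of over 70% in size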). The settings on record: purified P. pyralis luciferase, luminescence, 5 min; series mostly up to 58.6 µM. A digest of the protocol: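 Direct inhibition of firefly luciferase enzyme (10 nM final, 50 mM Tris Acetate) assessed by luminescence within 5 minutes. Percent activity scaled between DMSO and PTC124 positive control, with concentration-effect curves classified by fit quality and response.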

Assay [17] deals with Peroxisome proliferator-activated receptor gamma (Homo sapiens) (UniProt P37231). Briefly: qHTS assay for small molecule antagonists of peroxisome proliferator-activated receptor gamma signaling (AID 588537; active means well fitted inhibition curve with a large enough effect in the signal ratio, with a control signal flat, not every such curve was filed as active; the % refers to the signal ratio;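 further: reporter cells co-stimulated with 50 nM rosiglitazone agonist during compound treatment; % of control where 0% means no effect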). As to conditions: HEK293 PPARg-UAS-bla, beta-lactamase ratio, antagonist mode; series mostly up to 76.8 µM. A digest of the protocol: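 Cell-based beta-lactamase assay; GW9662 served as the antagonist control. Stimulation used rosiglitazone, final 50 nM, 16 h, 37 C.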

The nature of assay [18]: S16 Schwann cell viability assay (CellTiter-Glo assay) (AID 624031; active means well fitted curve in the direction sought with a large enough effect; an effect the other way counts as inactive or inconclusive;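 further: native untransfected S16 rat Schwann cells; cellular ATP luminescence as a viability measure; plate controls were DMSO-treated cells for no effect and cell-free wells for full effect; nearly all actives have a fitted effect of over 70% in size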). As to conditions: S16 rat Schwann cells viability, 24 h; series mostly up to 57.5 µM. A digest of the protocol: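 Parental S16 cells, 24 h compound, 37 °C. ATP-luminescence viability; DMSO = 0% activity, empty wells as reference; curves classified by fit quality and efficacy.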
A short description of assay [19]: S16 Schwann cell PMP22 intronic element firefly luciferase assay (AID 624032; active means well fitted curve in the direction sought with a large enough effect; an effect the other way counts as inactive or inconclusive;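 further: plate controls were DMSO for no effect and PTC124 positive control mean for full effect; nearly all actives have a fitted effect of over 30% in size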). As to conditions: S16 rat Schwann cells, PMP22 element FLuc, 24 h; series mostly up to 57.5 µM. A digest of the protocol:
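Luciferase reporter of PMP22 intronic-element expression in stably transfected S16 rat Schwann cells, read by ONE-Glo luminescence after 24 h compound exposure at 37 C. Activity scaled between DMSO (0%) and positive-control PTC124; concentration-effect curves quality-classified.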

SMILES strings stand for the structures. “And” between values parts separate entries of the source, which are not always exact repeats. Equal entries are not always repeated. Results filed as inconclusive are left out. The source made the active and inactive calls. Unless noted, the call rests on the fitted dose curve.

Chain of Luciferin 4-monooxygenase (Photinus pyralis) (P08659 whole entry, looked up): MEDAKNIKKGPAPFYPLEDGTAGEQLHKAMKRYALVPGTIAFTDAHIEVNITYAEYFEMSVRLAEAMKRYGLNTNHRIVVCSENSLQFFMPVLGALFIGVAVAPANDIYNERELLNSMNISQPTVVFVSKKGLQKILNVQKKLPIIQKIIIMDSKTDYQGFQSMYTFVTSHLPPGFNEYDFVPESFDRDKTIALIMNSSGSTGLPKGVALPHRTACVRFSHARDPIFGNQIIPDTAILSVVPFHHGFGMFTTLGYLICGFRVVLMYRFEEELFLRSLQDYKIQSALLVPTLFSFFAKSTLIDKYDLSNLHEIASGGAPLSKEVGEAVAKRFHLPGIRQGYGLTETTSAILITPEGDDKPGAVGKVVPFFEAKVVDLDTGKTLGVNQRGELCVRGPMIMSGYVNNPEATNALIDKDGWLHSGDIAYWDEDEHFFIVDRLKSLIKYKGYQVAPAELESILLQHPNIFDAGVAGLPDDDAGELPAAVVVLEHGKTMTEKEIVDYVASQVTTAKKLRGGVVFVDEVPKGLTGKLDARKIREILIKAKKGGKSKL
Chain of Glucocorticoid receptor (Homo sapiens) (P04150 whole entry, looked up): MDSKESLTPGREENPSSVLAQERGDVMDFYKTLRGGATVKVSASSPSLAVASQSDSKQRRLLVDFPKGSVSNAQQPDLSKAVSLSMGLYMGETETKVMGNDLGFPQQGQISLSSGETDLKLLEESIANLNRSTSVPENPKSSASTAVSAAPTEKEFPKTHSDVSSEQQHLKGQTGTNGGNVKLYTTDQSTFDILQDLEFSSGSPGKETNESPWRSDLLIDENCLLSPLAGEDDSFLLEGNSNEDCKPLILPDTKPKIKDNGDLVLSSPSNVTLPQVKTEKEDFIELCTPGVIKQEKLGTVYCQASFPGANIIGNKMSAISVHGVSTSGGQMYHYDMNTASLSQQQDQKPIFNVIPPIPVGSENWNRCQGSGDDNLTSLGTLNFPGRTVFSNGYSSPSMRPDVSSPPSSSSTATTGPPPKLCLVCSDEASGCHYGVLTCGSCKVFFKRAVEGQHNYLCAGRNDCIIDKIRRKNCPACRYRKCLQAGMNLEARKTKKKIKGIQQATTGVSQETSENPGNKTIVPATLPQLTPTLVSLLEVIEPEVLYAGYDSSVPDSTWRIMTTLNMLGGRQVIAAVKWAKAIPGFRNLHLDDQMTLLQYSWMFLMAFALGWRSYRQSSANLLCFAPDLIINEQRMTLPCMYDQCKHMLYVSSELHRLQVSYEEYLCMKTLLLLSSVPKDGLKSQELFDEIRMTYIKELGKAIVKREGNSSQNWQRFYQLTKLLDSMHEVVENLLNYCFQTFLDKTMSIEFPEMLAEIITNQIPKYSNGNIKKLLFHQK
Chain of Peroxisome proliferator-activated receptor delta (Homo sapiens) (Q03181 whole entry, looked up): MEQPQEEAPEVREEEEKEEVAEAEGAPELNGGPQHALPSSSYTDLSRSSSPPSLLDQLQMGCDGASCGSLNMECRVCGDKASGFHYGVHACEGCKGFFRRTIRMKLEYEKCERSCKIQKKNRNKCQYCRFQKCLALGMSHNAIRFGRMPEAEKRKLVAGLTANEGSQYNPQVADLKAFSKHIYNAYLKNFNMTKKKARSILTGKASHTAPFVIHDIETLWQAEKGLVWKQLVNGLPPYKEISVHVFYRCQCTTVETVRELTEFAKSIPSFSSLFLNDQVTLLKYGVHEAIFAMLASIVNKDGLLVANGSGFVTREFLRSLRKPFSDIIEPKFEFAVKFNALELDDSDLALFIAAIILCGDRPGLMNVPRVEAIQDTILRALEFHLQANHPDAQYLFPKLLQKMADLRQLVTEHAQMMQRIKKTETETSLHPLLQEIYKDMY
Chain of Vitamin D3 receptor (Homo sapiens) (P11473 whole entry, looked up): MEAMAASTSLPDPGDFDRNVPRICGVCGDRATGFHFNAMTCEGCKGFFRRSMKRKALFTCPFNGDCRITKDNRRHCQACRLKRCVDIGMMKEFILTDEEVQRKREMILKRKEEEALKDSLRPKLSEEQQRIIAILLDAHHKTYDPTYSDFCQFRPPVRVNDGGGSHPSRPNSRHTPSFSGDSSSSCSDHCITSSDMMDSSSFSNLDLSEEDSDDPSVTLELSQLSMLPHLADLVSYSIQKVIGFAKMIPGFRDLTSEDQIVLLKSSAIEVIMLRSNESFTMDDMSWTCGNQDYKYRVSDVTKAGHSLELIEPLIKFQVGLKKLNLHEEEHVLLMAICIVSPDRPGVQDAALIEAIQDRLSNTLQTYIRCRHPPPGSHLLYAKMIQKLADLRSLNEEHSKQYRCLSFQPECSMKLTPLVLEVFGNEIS
Chain of Peroxisome proliferator-activated receptor gamma (Homo sapiens) (P37231 whole entry, looked up): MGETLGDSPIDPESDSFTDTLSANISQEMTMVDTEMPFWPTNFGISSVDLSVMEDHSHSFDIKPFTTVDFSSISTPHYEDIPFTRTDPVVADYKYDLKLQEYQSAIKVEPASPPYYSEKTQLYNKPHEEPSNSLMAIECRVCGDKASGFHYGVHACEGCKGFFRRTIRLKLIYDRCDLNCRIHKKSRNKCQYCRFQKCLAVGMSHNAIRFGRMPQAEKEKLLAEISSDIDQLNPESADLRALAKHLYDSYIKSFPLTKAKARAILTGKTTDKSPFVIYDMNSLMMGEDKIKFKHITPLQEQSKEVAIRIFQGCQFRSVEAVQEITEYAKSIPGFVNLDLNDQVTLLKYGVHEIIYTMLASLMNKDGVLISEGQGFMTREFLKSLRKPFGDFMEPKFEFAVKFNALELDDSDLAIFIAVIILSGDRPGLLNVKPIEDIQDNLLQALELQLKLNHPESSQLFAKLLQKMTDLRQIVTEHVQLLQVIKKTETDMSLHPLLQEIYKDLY
Chain of Thyroid hormone receptor beta (Homo sapiens) (P10828 whole entry, looked up): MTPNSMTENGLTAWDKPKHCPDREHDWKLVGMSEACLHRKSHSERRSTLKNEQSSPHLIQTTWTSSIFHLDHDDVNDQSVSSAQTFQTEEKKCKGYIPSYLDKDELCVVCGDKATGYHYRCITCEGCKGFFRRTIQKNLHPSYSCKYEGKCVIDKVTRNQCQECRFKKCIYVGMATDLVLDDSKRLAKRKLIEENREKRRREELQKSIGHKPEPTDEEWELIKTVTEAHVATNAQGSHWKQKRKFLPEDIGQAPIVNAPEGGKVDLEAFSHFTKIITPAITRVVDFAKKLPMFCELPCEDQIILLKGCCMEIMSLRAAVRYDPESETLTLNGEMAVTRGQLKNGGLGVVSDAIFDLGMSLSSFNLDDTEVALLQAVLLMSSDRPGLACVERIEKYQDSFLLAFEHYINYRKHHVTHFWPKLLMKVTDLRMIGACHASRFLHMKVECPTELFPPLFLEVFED
Chain of Voltage-gated inwardly rectifying potassium channel KCNH2 (Homo sapiens) (Q12809 whole entry, looked up): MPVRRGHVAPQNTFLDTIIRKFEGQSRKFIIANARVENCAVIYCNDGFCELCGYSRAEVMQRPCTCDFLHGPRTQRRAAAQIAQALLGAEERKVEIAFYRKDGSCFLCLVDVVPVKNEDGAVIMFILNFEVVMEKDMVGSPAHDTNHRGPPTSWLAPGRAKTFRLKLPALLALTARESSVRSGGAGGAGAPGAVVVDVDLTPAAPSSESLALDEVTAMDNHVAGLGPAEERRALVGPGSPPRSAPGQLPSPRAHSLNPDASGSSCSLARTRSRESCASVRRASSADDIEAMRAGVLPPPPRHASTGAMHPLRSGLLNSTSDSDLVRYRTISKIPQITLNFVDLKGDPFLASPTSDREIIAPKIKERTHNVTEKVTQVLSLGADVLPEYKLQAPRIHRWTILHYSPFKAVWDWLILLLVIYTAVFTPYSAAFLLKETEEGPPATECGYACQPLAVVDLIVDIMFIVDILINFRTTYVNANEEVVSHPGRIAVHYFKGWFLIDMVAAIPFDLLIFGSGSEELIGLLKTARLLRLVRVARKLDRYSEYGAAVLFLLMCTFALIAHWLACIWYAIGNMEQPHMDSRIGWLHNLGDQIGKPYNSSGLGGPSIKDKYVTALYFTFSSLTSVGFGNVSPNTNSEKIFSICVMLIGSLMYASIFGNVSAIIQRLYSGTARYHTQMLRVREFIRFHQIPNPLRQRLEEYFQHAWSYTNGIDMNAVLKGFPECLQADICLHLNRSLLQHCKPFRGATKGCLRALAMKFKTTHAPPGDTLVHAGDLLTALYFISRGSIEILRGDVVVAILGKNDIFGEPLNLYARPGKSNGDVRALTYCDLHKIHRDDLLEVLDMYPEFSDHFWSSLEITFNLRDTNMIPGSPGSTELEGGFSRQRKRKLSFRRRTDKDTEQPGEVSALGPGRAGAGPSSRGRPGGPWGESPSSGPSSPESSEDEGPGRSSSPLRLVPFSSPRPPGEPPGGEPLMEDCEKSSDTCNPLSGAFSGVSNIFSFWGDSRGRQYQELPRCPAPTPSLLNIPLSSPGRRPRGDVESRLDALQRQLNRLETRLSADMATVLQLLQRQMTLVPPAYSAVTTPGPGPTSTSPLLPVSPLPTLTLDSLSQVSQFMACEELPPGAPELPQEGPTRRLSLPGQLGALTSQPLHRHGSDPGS
Chain of Retinoic acid receptor RXR-alpha (Homo sapiens) (P19793 whole entry, looked up): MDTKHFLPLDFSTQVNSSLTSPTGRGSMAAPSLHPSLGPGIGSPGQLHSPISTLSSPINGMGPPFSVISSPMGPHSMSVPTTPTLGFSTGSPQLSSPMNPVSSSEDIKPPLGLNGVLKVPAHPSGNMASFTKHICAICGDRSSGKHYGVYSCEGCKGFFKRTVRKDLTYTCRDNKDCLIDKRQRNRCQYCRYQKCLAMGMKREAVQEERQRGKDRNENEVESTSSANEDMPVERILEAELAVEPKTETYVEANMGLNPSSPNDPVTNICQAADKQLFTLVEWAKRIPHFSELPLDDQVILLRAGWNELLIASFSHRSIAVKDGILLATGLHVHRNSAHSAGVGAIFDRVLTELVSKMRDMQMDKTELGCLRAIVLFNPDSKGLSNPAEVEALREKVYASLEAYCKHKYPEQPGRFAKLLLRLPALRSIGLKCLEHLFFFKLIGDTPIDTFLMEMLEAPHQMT

For `O=S(=O)(c1ccc(Cl)cc1)c1ccc(Cl)cc1`, the activation in assay [1] is -2.41% (inactive) and 8.97% (inactive). The Potency result in [2], in [5], in [7], in [10] and in [16] was “inactive” throughout. Also, the outcome in [3], in assay [6], in [8] and in assay [11] was inactive. Also, the max response was -8.84% and -18.1% and 9.46% in assay [4]; -4.56% and -1.98% in assay [9]; -9.45% and -15.5% and -9.97% in [12]; -23.5% (inactive) and -4.94% (inactive) and -14.2% (inactive) in [13]. For the same molecule, the activity change % (negative = inhibition) in assay [14] is 9.09% (inactive) and 5.78% (inactive) and 14.1% (inactive). For the same molecule, the Potency in [15] was 44.7 µM (active).
As to `O=C(O)C(Cl)Cl`, the activation in assay [1] is -0.327% (inactive). Further, the Potency entry in assay [2], in assay [5], in assay [17], in assay [10], in assay [15] and in assay [16] was “inactive” in each case. Besides, the Potency result in assay [18] and in [19] was “inactive” each time. Besides, the outcome in assay [3], in assay [6] and in [11] was inactive. In addition, the max response in assay [4] is -4.92%; in [9], -16% and 3.52%; in assay [12], -11.2% and -3.76%; in assay [13] it was 4.75% (inactive) and -13.6% (inactive). Moreover, the activity change % (negative = inhibition) in [14] was 0.759% (inactive) and 14.6% (inactive).
`O=C(O)COc1ccccc1`: the activation in assay [1] was -4.12% (inactive). In addition, the Potency entry in [2], in [5], in assay [7], in [15], in assay [16] and in assay [18] was “inactive” throughout. Moreover, in assay [19], the Potency result is “inactive”. For the same molecule, the outcome in assay [3], in assay [6], in assay [8] and in assay [11] was inactive. In addition, the max response was 43.8% in assay [4], 0.163% in [12] and -9.5% (inactive) in assay [13]. The activity change % (negative = inhibition) in assay [14] is -9.48% (inactive).
